Screens deposited in PubChem BioAssay by National Center for Advancing Translational Sciences (NCATS).
Hits are enriched below; roughly 18% of the tested compounds scored in any of these assays.
TDP1 cell CPT = DT40-hTDP1 cell growth loss with CPT; chicken DT40 Tdp1-/-;hTDP1 cells + 20 nM CPT, ATP luminescence, 48 h; Potency, µM (doses to about 46.2 µM), usual class: inhibitors; 12% of 420,000 active; AID 686979; further: nearly all actives have a fitted effect of over 55% in size
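Cell growth measured by CellTiter-Glo luminescence after a minimum 48 h, 37 C compound exposure with 20 nM CPT in Tdp1-knockout DT40 cells stably expressing hTDP1, seeded 400/well; qHTS titration format.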
DT40 TDP1 no CPT = qHTS for Inhibitors of human tyrosyl-DNA phosphodiesterase 1 (TDP1): qHTS in cells in absence of CPT. DT40 Tdp1-/- hTDP1 cells, no CPT, ATP luminescence, 48 h. Potency, µM (series often up to 46.2 µM), hits mostly inhibitors. 15% of 420,000 active; further: nearly all actives have a fitted effect of over 55% in size
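Growth kinetics read by CellTiter-Glo luminescence after ≥48 hr at 37 °C. Cells: DT40 Tdp1-/- stably carrying human TDP1, 400 per well, compound exposure in the absence of CPT (DMSO vehicle).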
IL-1B inflam inh = blocks inflammasome-driven IL-1 beta release; 4.7% of 360,000 active; AID 743279; THP-1 LPS/ATP IL-1B secretion, AlphaLISA, 16 h; hits give low values; activity change, % at 57.5 µM; in the data active means activity change below about -50%; inconclusive means mostly about -30% to -49%
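Secreted IL-1B measured by AlphaLISA bead assay after 16 h compound exposure of THP-1 cells; compounds (final up to 57.5 uM) added 1 h before LPS (250 ng/mL) and ATP (1.25 mM) stimulation; lower signal means less secretion.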
CtBP-E1A inh = blocks the CtBP interaction with E1A. AlphaScreen GST-E1A/His-CtBP binding, 1536-well; hits give low values. activity change, % (concentration not given with the values). 0.49% of 340,000 active; in the data active means activity change below about -65%; inconclusive means mostly about -30% to -63%
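Protein mix (5X: 125 nM each GST-E1A, His-CtBP) was incubated with pinned compound 2 h at 37 deg C in dark, in 50 mM Tris pH 8.0 buffer with 300 mM NaCl. Glutathione donor and nickel acceptor beads followed; AlphaScreen signal read after 1 h.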
Six1-Eya2 blk = inhibitors of human Six1/Eya2 interaction; AlphaScreen GST-Six1/His-Eya2 binding, biochemical; hits give low values; activity change, % (test concentration not listed); 0.56% of 360,000 active; in the data active means activity change below about -65%; inconclusive means mostly about -30% to -63%
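Homogeneous AlphaScreen proximity assay pairing GST-Six1 with His-tagged Eya2 (added as 5X mix: 250 nM and 500 nM) in 50 mM Tris pH 8.0, 300 mM NaCl, 1 mM TCEP. Glutathione donor and nickel acceptor beads; 1 h, 37 °C, dark.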
TDP1 inh = inhibitors of human tyrosyl-DNA phosphodiesterase TDP1; Q9NUW8; recombinant TDP1, AlphaScreen DNA substrate cleavage; Potency, µM (highest dose often 130 µM), most hits filed as inhibitors; 0.28% of 350,000 active; further: nearly all actives have a fitted effect of over 40% in size
Target sequence (Q9NUW8 whole entry, looked up): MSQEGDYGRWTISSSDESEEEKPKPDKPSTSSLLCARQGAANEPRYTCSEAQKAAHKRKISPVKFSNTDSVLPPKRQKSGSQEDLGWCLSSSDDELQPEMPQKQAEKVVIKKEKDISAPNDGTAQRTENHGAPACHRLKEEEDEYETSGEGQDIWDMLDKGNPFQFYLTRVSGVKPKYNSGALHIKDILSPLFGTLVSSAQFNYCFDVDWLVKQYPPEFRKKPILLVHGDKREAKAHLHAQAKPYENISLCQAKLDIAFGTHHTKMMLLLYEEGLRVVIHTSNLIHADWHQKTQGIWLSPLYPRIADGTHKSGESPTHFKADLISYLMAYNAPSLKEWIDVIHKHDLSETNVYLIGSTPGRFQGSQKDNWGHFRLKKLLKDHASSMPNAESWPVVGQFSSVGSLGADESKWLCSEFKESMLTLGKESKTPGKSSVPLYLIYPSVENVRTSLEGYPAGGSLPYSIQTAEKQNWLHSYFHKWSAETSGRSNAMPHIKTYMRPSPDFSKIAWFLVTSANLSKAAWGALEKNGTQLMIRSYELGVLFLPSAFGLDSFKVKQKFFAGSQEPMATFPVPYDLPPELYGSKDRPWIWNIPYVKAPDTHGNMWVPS
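E. coli-derived human Tdp1, 1 nM final. Cpd preinc 15 min RT; substrate 15 nM final, 5 min RT; AS bead mix 10 ug/ml final, 10 min RT. Signal loss = tyrosine-FITC cleavage. No-enzyme wells = max signal.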
Each line names hits and unclear results; the compound was inactive in the other large screens. Unless noted, the call rests on the fitted dose curve; in most records, active means well fitted curve in the direction sought with a large enough effect; inconclusive means small, poorly fitted or top-dose-only effect, or another doubt; inactive means no such curve, though single readings can be large; an effect the other way counts as inactive or inconclusive.

CC1=C(C#N)c2nc(N)c(C#N)c(C)c2/C1=C\c1ccc(-c2ccccc2C(=O)O)o1	IL-1B inflam inh -88, Six1-Eya2 blk inconclusive (no result: TDP1 inh)
CCOC(=O)C(C)Oc1cccc2c(=O)n(CC(=O)NCc3ccc4c(c3)OCO4)ccc12 (stereo not given)	TDP1 cell CPT 2.59µM, DT40 TDP1 no CPT 2.31µM
CCCCOc1ccc(CONS(=O)(=O)c2ccc(NC(C)=O)cc2)cc1Cl	TDP1 cell CPT 13µM, DT40 TDP1 no CPT 15µM, IL-1B inflam inh -103
CCOC(=O)N1CCC(NC(=O)c2ccc3c(c2)N(C)C(=O)/C(=C/c2cccc(OC)c2)S3)CC1	TDP1 cell CPT 18µM, DT40 TDP1 no CPT 18µM
CCOc1ccc(/C=N/NS(=O)(=O)c2ccc(C)cc2)cc1OC	none (no result: CtBP-E1A inh, TDP1 inh)
CC1CCCN(c2ccc(C(=O)OCC(=O)N3c4ccccc4Sc4ccccc43)cc2[N+](=O)[O-])C1 (stereo not given)	TDP1 cell CPT 18µM, DT40 TDP1 no CPT 23µM
O=C(CCNS(=O)(=O)c1ccc2c(c1)CCN2C(=O)C1CC1)N1CCN(c2cccc(C(F)(F)F)c2)CC1	TDP1 cell CPT 2.06µM, DT40 TDP1 no CPT 1.64µM (no result: IL-1B inflam inh, CtBP-E1A inh, Six1-Eya2 blk)
COCCCNC(=O)C[C@@H]1C[C@@]2(C(=O)OC)CCCCC=C2N(Cc2ccc(Cl)cc2Cl)C1=O	TDP1 cell CPT inconclusive, DT40 TDP1 no CPT 16.4µM (no result: TDP1 inh)
COc1ccccc1-n1c(N)cc(=O)nc1SCC(=O)Nc1cc(C)on1	none
CCOC(=O)COc1cccc2c(=O)n(CC(=O)NCCc3ccc(OC)c(OC)c3)ccc12	none (no result: TDP1 cell CPT, DT40 TDP1 no CPT, IL-1B inflam inh, CtBP-E1A inh, Six1-Eya2 blk)
CCCNC(=O)c1cc(C2CCCCN2S(=O)(=O)c2cccc3cccnc23)on1 (stereo not given)	TDP1 cell CPT inconclusive (no result: TDP1 inh)
Cc1ccsc1C=Nc1ccc(O)cc1	TDP1 cell CPT inconclusive, DT40 TDP1 no CPT inconclusive, IL-1B inflam inh -99, CtBP-E1A inh inconclusive, Six1-Eya2 blk inconclusive
N#Cc1cccc(NC(=O)c2cc(C3CCCCN3C(=O)C3CC3)on2)c1 (stereo not given)	TDP1 cell CPT 25.9µM, DT40 TDP1 no CPT inconclusive (no result: TDP1 inh)
COc1ccc2c(c1)c(C(=O)N/N=C/c1ccc(OC)c(OC)c1)c(C)n2C	TDP1 cell CPT 18µM, DT40 TDP1 no CPT 12µM
COc1cc(NC(=O)C2CC(c3ccc(Cl)cc3)=NO2)cc(OC)c1OC (stereo not given)	DT40 TDP1 no CPT inconclusive (no result: TDP1 inh)
O=C(Nc1ccncc1)C1CCN(S(=O)(=O)c2ccccc2C(F)(F)F)CC1	TDP1 cell CPT 15µM, DT40 TDP1 no CPT 26µM
CCCC[C@@H]1CNC(=S)N1CC1CCCCC1	TDP1 cell CPT inconclusive, DT40 TDP1 no CPT inconclusive
C=C(C)COc1ccc(-c2nc(N)ncc2Oc2ccc(OC)cc2)c(O)c1	TDP1 cell CPT inconclusive, DT40 TDP1 no CPT 29µM
CCC(C)N(C(=O)CSc1nc(C)nc2ccccc12)C1CCS(=O)(=O)C1 (stereo not given)	DT40 TDP1 no CPT inconclusive, IL-1B inflam inh -59
Nc1c(Br)cc(Br)c2c1[nH]c(=O)c1ccccc12	TDP1 cell CPT inconclusive, DT40 TDP1 no CPT inconclusive (no result: TDP1 inh)
O=C1COc2ccc(C(=O)COC(=O)CCc3ccc(S(=O)(=O)N4CCOCC4)cc3)cc2N1	none
CCn1c2ccccc2c2cc(/C=N/NC(=O)c3cccc(C)c3)ccc21	TDP1 cell CPT 29.1µM, DT40 TDP1 no CPT 18.4µM
CCOc1c(OC)cccc1C1CC(=O)Nc2cc(OC)c(OC)cc21 (stereo not given)	TDP1 cell CPT inconclusive, DT40 TDP1 no CPT 18µM
